Compounds without any hit were thinned out: in the full panel of roughly 83,000, 20% have a hit.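 Method: cells in 96-well plates; compound added at one concentration; 48 h incubation; percent growth measured; values under 10 scored active.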 Calls of active or inactive are those of the source.

For the assay, the system named is OVCAR-3 ovarian. As to the kind of experiment: NCI-60 one-dose screen, 48 h (100 = growth as untreated, 0 = no growth, -100 = all killed). Particulars: 10 µM unless noted. On the procedure:
Growth inhibition of the OVCAR-3 human tumor cell line is measured as a screen for anti-cancer activity. Cells are grown in 96 well plates and exposed to the test compound for 48 hours. Compounds are tested at a single concentration, which is 10^-5 M for most compounds. The reported endpoint is percent growth (GI% or GIPRCNT), where numbers from 0 - 100% represent growth inhibition, and numbers from -100% - 0 represent cell death. For example, a value of 40 represents 60% growth inhibition. A value of 0 means no net growth occurred over the course of the experiment. A value of -40 indicates 40% of cells at the beginning of the experiment died by the end of the experiment. A value of -100 means all cells are dead at the end of the experiment.
NCI-60 Human Tumor Cell Lines Screen was performed using the standard one-dose NCI protocol, which is described in more detail at https://dtp.cancer.gov/discovery_development/nci-60/default.htm.
Compounds with GIPRCNT values below 10 were considered active. Activity score was based on GIPRCNT using the following formula: […]
Score is 0 for GIPRCNT values of 100 or above, 50 for GIPRCNT values of 0, and 100 for GIPRCNT values of -100.
Take `Cc1ccc(C)c2c1CCC2=O`: the growth is 96.7% (inactive). As for `CC(C)C(=O)OCCOc1ccc(C(C)(C)C)cc1`, the figure is 107% (inactive). The value for `CC(=O)N=c1ccc2nc3c(cc(N)c4ccccc43)oc-2c1` was -82.8% (active). Take `N#CC1(O)CCCCC1`: the growth was 104% (inactive).

On to `CC(=O)N(C)N=Nc1ccc(C)cc1`, for which the growth is 103% (inactive). The value for `S=C(NCc1ccccc1)N1CCC(CCCC2CCN(C(=S)NCc3ccccc3)CC2)CC1` was 95% (inactive). Turning to `CCC(/C=C\C(C)=O)CC`, the growth is 122% (inactive). The value for `O=[N+]([O-])c1c(Cl)ncnc1Cl` was 105% (inactive); that for `COc1ccc(/C=N/NC(=O)COCC(=O)N/N=C/c2ccc(OC)cc2)cc1` was 108% (inactive); that for `Cc1onc(-c2c(F)cccc2Cl)c1-c1ncc(-c2ccc(Br)cc2)o1` was 43.6% (inactive).

Take `O=C(c1ccc(Cl)cc1)N1CCCCC1`: the growth is 112% (inactive).

Turning to `C[n+]1c(/C=C\C=C\N2CCCCC2)sc2ccccc21`, the growth was -24.8% (active). As to `Cn1c(=O)c2[nH]c(CCCCC(=O)O)nc2n(C)c1=O`, the growth is 113% (inactive). Regarding `CCCCCCCCNC(=O)C(C)C`, the growth is 109% (inactive). The value for `O=C1CSc2ccccc2N1` was 115% (inactive); that for `O=[N+]([O-])c1c(O)c(CNCCCO)cc(CNCCCO)c1O` was 152% (inactive). For the molecule `O=C(O)C1CSC(c2ccccc2)N1` (stereo not given), the growth is 104% (inactive).

Consider `O=C(Nc1c(Cl)cc(Cl)cc1Cl)ON=C1CCCCC1`, for which the growth was 105% (inactive). As for `CSc1cnc2ccccc2n1`, the growth was 107% (inactive). Turning to `O=[N+]([O-])c1ccc(-c2nc(N(CCO)CCO)c3ccccc3n2)o1`, the growth is -34.3% (active).

For `COc1ccc(C2CC(c3ccccc3)=Nc3ccccc3S2)cc1` (stereo not given), the growth was 93.3% (inactive). Take `CC(C)C(C)(C)C(=O)C(C)(C)C(C)(C)C`: the growth was 80.3% (inactive). Consider `CC(=O)NNC(=S)N/C=C/c1c(C)ccc([N+](=O)[O-])c1[N+](=O)[O-]`, for which the growth was 103% (inactive).

As for `O=c1[nH]c(=O)c2cc(Cl)cc(Cl)c2[nH]1`, the growth is 126% (inactive). Turning to `NC(=S)c1c(N)n(C2OC(CO)C(O)C2O)c2ncnc(N)c12` (stereo not given), the growth is -54.1% (active). Turning to `COc1cccc(C(=O)O)c1OC`, the growth was 106% (inactive). Consider `CC(=O)c1ccc(C)cc1`, for which the growth is 111% (inactive). As for `Nc1nnc2cc(F)ccc2n1`, the growth was 96.2% (inactive). As for `CC(=O)NC(CCC(=O)c1ccccc1)C(=O)O` (stereo not given), the growth is 107% (inactive). Turning to `CCOC(=O)CSCCC#N`, the growth is 111% (inactive).

As to `Nc1ncnc(Nc2ccc(C(F)(F)F)cc2)n1`, the growth was 113% (inactive).

With `C=C1C(=O)C2CCN1CC2`, the growth was 85.2% (inactive). Turning to `CC(c1ccccc1)N1C(=O)CSC1=S` (stereo not given), the growth is -13.1% (active). The value for `COc1ccc(NNS(=O)(=O)O)cc1` was 114% (inactive); that for `NNc1ncccn1` was 101% (inactive). In the case of `C=CC(C)C(C)(C)O` (stereo not given), the growth is 102% (inactive). With `O=C(O)C1CCCN1C(=O)OCc1ccccc1` (stereo not given), the growth was 120% (inactive). For `COc1ccc(/C=C\C(=O)/C=C/c2ccc(OC)cc2)cc1`, the growth is 85.1% (inactive). Turning to `OCc1cccnc1`, the growth was 114% (inactive). For `CCCCNc1ccc(-c2ccc(NCCCC)cc2)cc1`, the growth was 67.8% (inactive).

For the origin of these results see PubChem BioAssay (NCI).
